# Measured values reported in the supplement of paper PMC7156485.
# ± gives the standard deviation of the averaged measurements.
# Key:
# Conditions in all cases: concentration: 10 µM; 24 h
# HCC1569 [1] = test: cell number relative to DMSO (% of DMSO); higher = more cells (less growth inhibition / toxicity)
# Method in brief: (§1)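 H1.0 nuclear intensity or cell number is expressed as percent of the plate control, with the median of replicates taken. HCC1569 and TDF cells were treated with compounds at 10 µM for 24 h at 37 °C, in triplicate, then fixed and immunostained for H1.0 with DAPI as a nuclear stain. HCC1569 values were smoothed to correct for positional effects.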
# TDF [2] = test: as above
# Method in brief: as §1
# TDF [3] = test: H1.0 immunofluorescence intensity relative to DMSO (% of DMSO); higher = stronger H1.0 induction, active = 120 or more
# Method in brief: as §1
# HCC1569 [4] = test: H1.0 immunofluorescence intensity relative to DMSO (% of DMSO); higher = stronger H1.0 induction, active = 140 or more
# Method in brief: as §1
# 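Wherever H1.0 immunofluorescence intensity relative to DMSO is given: TDF is a line of transformed human dermal fibroblasts of mesenchymal origin.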
# 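Wherever cell number relative to DMSO is given: TDF denotes transformed human dermal fibroblasts of mesenchymal origin.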
SMILES,cell number (HCC1569 [1]),cell number (TDF [2]),H1.0 immunofluorescence intensity (TDF [3]),H1.0 immunofluorescence intensity (HCC1569 [4])
CCC1(O)C(=O)OCc2c1cc1n(c2=O)Cc2cc3ccccc3nc2-1 (stereo unspecified) [Camptothecin],54.2 ± 2.9,24 ± 1.1,128 (active),120 (inactive)
Cl.NCCc1c[nH]c2ccc(O)cc12 [Serotonin hydrochloride],102,118,90.1 (inactive),92.2 (inactive)
CC1CC=CC2C3OC3(C)C(C)C3C(Cc4ccccc4)NC(=O)C23OC(=O)OC=CC(C)(O)C1=O (stereo unspecified) [Cytochalasin E],63.3,32.4,226 (active),247 (active)
CC(=O)OCC12CCC(C)=CC1OC1C(O)C(OC(C)=O)C2(C)C12CO2 (stereo unspecified) [Diacetoxyscirpenol],56.8,13.6,128 (active),95.6 (inactive)
NC(=O)CN1CC(O)CC1=O (stereo unspecified) [Oxiracetam],101,111,89.7 (inactive),95.4 (inactive)
CCCCCCCCCCCCCCC(Br)C(=O)O (stereo unspecified) [2-bromohexadecanoic acid],109,107,91.6 (inactive),94.5 (inactive)
Cl.Cl.Cn1cnc(CCN)c1 [1-Methylhistamine dihydrochloride],98.1,110,86.4 (inactive),95.3 (inactive)
CC1CCC2(NC1)OC1CC3C4CC=C5CC(O)CCC5(C)C4CCC3(C)C1C2C (stereo unspecified) [Solasodine],102,97.4,100 (inactive),89.2 (inactive)
CN(C)C(=O)C(CCN1CCC(O)(c2ccc(Cl)cc2)CC1)(c1ccccc1)c1ccccc1.Cl [Loperamide.HCl],102,98.6,97.6 (inactive),105 (inactive)
